Rows were chosen to be rich in hits. Some 2.9% of all compounds tested hit in one or more screens of this group.
PLC-beta3 inh – PLC-beta3 (human) inhibition, primary screen; Q01970; 370,000 tested, 0.18% active; AID 720704; inhibition, % at 12.2 µM; Purified PLC-beta3, fluorogenic substrate, fluorescence;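 further: 0% = median of compound wells on plate and 100% = full blocker control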
PLC-gamma1 inh – inhibitors of human phospholipase C gamma1 | P19174 | purified PLC-gamma1, fluorogenic substrate, fluorescence | inhibition, % at 12.2 µM | 370,000 tested, 0.84% active; in the data active means inhibition above about 9.5%
ADAM10 inh – inhibitors of human ADAM10. 370,000 tested, 0.62% active. AID 720582. inhibition, % at 7 µM. O14672. recombinant ADAM10, EDANS/DABCYL FRET peptide cleavage, 3 h;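 active means inhibition above a per-campaign cutoff equal to the mean of compounds falling between control-based bounds plus 3 SD, cut at about 20% in these data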;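 further: 0% = DMSO wells while the 100% control is not disclosed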
ADAM17 inh – inhibits human ADAM17 | P78536 | AID 720648 | recombinant ADAM17, EDANS/DABCYL FRET peptide cleavage | 370,000 tested, 0.83% active | inhibition, % at 6.95 µM;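 active means inhibition above the mean of compounds lying between control limits plus 3 SD, set per campaign, cut at about 8.5% in these data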;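 further: 0% = DMSO-only wells as the low control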
KLK7 zymogen act – activators of human kallikrein-7 zymogen | P49862 | purified proKLK7, EDANS-DABCYL substrate fluorescence; 100% is mature enzyme control, 0% vehicle | activation, % at 7 µM | 370,000 tested, 0.9% active;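 active means activation above the mean of all tested compounds plus 3 SD, computed per campaign excluding outliers beyond control limits, cut at about 13% in these data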
PLCgamma1 ctr – PLC-gamma1 inhibition, counter-screen for PLC-beta3 hits; inhibition, % at 12.3 µM; 3,300 tested, 3.1% active; shares compounds with PLC-gamma1 inh; AID 743258; purified PLC-gamma1, fluorogenic substrate, fluorescence; in the data active means inhibition above about 9.5%
PLCbeta3 conf – confirmation of human PLC-beta3 inhibitors; inhibition, % at 12.3 µM; purified PLC-beta3, fluorogenic substrate fluorescence; AID 743261; shares compounds with PLC-gamma1 inh; 3,300 tested, 1% active
* marks the source's active call; other numbers are inactive results; i = inactive; x = no result given. Unless noted, no stated cut-off is given here; in the data, active means inhibition above about 11%; inactive means the rest.

SMILES	PLC-beta3 inh	PLC-gamma1 inh	ADAM10 inh	ADAM17 inh	KLK7 zymogen act	PLCgamma1 ctr	PLCbeta3 conf
CCn1nc(C(=O)O)c(=O)c2cc3c(cc21)OCO3	0	10*	-9	-7	1	-8	-4
CC(C)(C)C1CCC(OCC(O)CN2CCN(Cc3ccccc3)CC2)CC1 (stereo not given)	-4	1	0	-5	0	x	x
CCn1c(CNC(=O)COc2ccc(C(C)C)cc2)nnc1SCC(=O)Nc1ccc(F)cc1	2	2	3	4	0	x	x
CCCCOCCCNC(=O)C[C@H]1C[C@@]2(C(=O)OC)C(=C[C@H](C3CCCC3)O[C@@H]2C)N(Cc2ccc(Cl)cc2Cl)C1=O	4	0	-3	-2	1	x	x
COc1cccc(CNC(=O)COC(=O)c2c(NC(C)=O)sc(C)c2C)c1	2	2	7	0	0	x	x
CCc1ccc(C2(C)SC(NC(C)=O)=NN2C(C)=O)cc1 (stereo not given)	7	13*	6	5	0	-1	1
C=C1C(=O)OCC2C(C(=O)O)=CC3C(C)C(C)=CC123 (stereo not given)	0	5	-23	-2	-1	x	x
Cc1nnc(SCC(=O)NC2CCCc3ccccc32)n1-c1ccccc1 (stereo not given)	5	11*	3	3	0	-6	-6
CCC(C)Sc1ccc([C@H]2N[C@@](CC(C)C)(C(=O)OC)[C@H]3C(=O)N(C)C(=O)[C@@H]23)cc1 (stereo not given in full)	1	2	1	1	0	x	x
CCCCC1CCC(c2nc(-c3ccccn3)no2)CC1 (stereo not given)	3	9.8*	2	3	1	-4	-4
CC1(C)CC(NC(=O)c2ccncc2)CC(C)(C)N1O	1	11*	-2	1	0	-9	-5
CCOc1ccc(NC(=O)C2CCCN2S(=O)(=O)c2ccc(OCC)cc2)cc1 (stereo not given)	-6	12*	14	6	0	-1	3
COc1cc2c(cc1OC)CN(CC(=O)Nc1ccc(F)cc1F)CC2	-23	-12	-10	-5	1	x	x
O=c1[nH]cnc2c1ncn2[C@@H]1C[C@@H](O)[C@H](CO)O1	-5	7	-3	-8	0	x	x
C[C@H]1CNC(=O)C(=O)N1C[C@H](Cc1ccc(O)cc1)NC(=O)CC12CC3CC(CC(C3)C1)C2	12*	5	-3	2	0	-6	2
Cc1nc([N+](=O)[O-])c(Sc2nc3ccc([N+](=O)[O-])cc3[nH]2)n1Cc1ccccc1	6	12*	10	7	0	3	-1
O=C(NCc1ccc(OC(F)(F)F)cc1)C1CCC(=O)N(C2CC2)C1 (stereo not given)	-3	11*	-3	3	-1	-1	0
CC12CCC(=O)N1C(C(=O)Nc1ccccc1N1CCOCC1)CS2 (stereo not given)	-6	-2	-6	-7	1	x	x
COC(=O)CC(C(=O)Nc1cc(C(=O)OC)cc(C(=O)OC)c1)N1CCN(C)CC1 (stereo not given)	11*	14*	-2	5	0	-4	0
Oc1cccc(Nc2c3ccccc3nc3ccccc23)c1	-262	-208	i	-471	2	x	x
CC(C)(C)C1CCC(=O)N(CCC#N)CC1 (stereo not given)	7	11*	3	6	0	-4	0
CC(C)(C)OC(=O)NCCCC[C@H](NC(=O)c1[nH]cnc1C(=O)N[C@@H](Cc1ccccc1)C(=O)OCc1ccccc1)C(=O)OC(C)(C)C	10	10.0*	19	5	0	-4	-7
CC(C)c1ccccc1NC(=O)Nc1ccc2c(c1)OCO2	3	12*	-2	2	-1	9.7*	2
CC(C)C1C(=O)N(Cc2cn(CCC3OCCO3)nn2)CCS(=O)(=O)N1Cc1ccc(-c2ccccc2Cl)cc1 (stereo not given)	3	-2	4	6	0	x	x
Cc1ccc(OCC(=O)OCc2c(C)noc2C)cc1C	0	15*	7	-1	1	-3	0
SMILES	PLC-beta3 inh	PLC-gamma1 inh	ADAM10 inh	ADAM17 inh	KLK7 zymogen act	PLCgamma1 ctr	PLCbeta3 conf
CCCCCCCCN1C(=O)[C@@H](CC(=O)NCCC(C)C)C[C@@]2(C(=O)OC)C1=C[C@H](C(C)(C)C)O[C@@H]2C	3	-1	2	0	-1	x	x
Cc1ccc(C(=O)Cn2c(C(=O)OCCO)cc3ccccc32)cc1	-2	11*	10	5	0	-9	-6
O=C(c1ccc2c(c1)OCO2)N1CCC(Oc2cccnc2)CC1	-4	0	-4	-6	0	x	x
O=C(N1CCOCC1)N1CCN(Cc2ccccc2)CC1	4	10*	4	3	0	6	-12
Clc1cccc(OCCCCN2CCCCC2)c1	-3	1	-2	-3	0	x	x
COC(=O)C1=C(C)N(Cc2cccc(C(F)(F)F)c2)C(=NCc2ccc(C(F)(F)F)cc2)NC1c1ccc(C(F)(F)F)cc1 (stereo not given)	8	13*	10	5	0	5	5
Cc1ccc(C(=O)N2CCN(Cc3ccc4c(c3)OCO4)CC2)cc1[N+](=O)[O-]	4	1	0	0	-1	x	x
CCCCCOc1ccc(/C=N/NC(=O)CSc2nnc(-c3ccc(OC)cc3)n2-c2ccc(C)cc2)cc1	2	2	4	0	0	x	x
COc1ccc(C=Nn2c(-c3ccc(F)cc3)n[nH]c2=S)cc1OCc1ccccc1	3	-1	0	-1	0	x	x
OCC1OC(n2cnc3c(=S)nc[nH]c32)CC1O (stereo not given)	0	10*	-3	-8	0	-3	2
CCOC(=O)c1sc(NC(=S)NC(=O)C2CCCC2)cc1C	0	0	-2	0	-1	x	x
NC1=NC2(CCCCC2)n2c(nc3ccccc32)N1	2	-1	2	2	0	x	x
CSc1cccc(NC(=O)CN(c2ccc(C)cc2C)S(C)(=O)=O)c1	-3	2	12	8	1	x	x
CCC(=O)N1CCCC1(C)C(=O)Nc1ccc2scnc2c1 (stereo not given)	8	12*	14	6	0	-2	-14
O=C(O)COc1ccc2c(-c3ccccc3)cc(=O)oc2c1	-17	-12	-9	0	0	x	x
Cn1nc(C(C)(C)C)cc1C(=O)N1CCCCC1c1cc(C(=O)Nc2ccccc2Cl)no1 (stereo not given)	-1	3	-13	2	1	x	x
CCOc1ccccc1C(=O)NCC(=O)NCCc1ccc(S(N)(=O)=O)cc1	2	10.0*	17	2	0	-6	-1
CCOC(=O)N1CCN(C(=O)c2ccc(Cn3c(=S)[nH]c4cc5c(cc4c3=O)OCO5)cc2)CC1	4	12*	17	3	0	4	1
